Results filed as inconclusive are left out. Entries that show only a call come without a potency. A number with no mark means an inactive call. Activity calls are given as the source filed them. The call rests on the fitted dose curve; in most records, active means well fitted curve in the direction sought with a large enough effect; inconclusive means small, poorly fitted or top-dose-only effect, or another doubt; inactive means no such curve, though single readings can be large; an effect the other way counts as inactive or inconclusive.
Key:
[1] = molecular target: Cellular tumor antigen p53 (Homo sapiens) (UniProt P04637); experiment: Primary qHTS for small molecule compounds that upregulate eGFP-tagged delta133p53alpha (in N-terminal) cells. (AID 2060322); details: NCI-H358 eGFP-delta133p53alpha fluorescence, 24 h; activation: stronger effect = higher value; further: nearly all actives have a fitted effect of over 75% in size; further: potency means the concentration at half of the fitted maximal effect;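 on activation: cells pre-induced with doxycycline then dosed without doxycycline; series mostly up to about 56 µM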
Sequence of Cellular tumor antigen p53 (Homo sapiens) (P04637 whole entry, looked up): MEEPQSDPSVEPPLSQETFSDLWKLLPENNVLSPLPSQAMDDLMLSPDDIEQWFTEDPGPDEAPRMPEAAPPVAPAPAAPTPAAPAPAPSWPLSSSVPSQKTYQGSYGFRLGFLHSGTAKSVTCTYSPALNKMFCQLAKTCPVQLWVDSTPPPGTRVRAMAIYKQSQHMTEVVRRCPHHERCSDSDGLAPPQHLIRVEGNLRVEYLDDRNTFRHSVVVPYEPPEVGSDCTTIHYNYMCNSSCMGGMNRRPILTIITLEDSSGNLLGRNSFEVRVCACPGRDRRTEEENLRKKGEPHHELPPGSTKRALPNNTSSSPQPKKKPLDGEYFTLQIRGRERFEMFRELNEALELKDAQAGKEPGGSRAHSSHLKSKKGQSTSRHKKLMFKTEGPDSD
In short: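 NCI-H358 cells pre-induced 24 h with 10 ng/ml doxycycline for eGFP-delta133p53alpha, plated dox-free and exposed 24 h at 37C to titrated compounds. Fixed, Hoechst-stained; gated GFP peak intensity by laser scanning cytometry, normalized to DMSO (0%) and 57.5 uM 5-azacytidine (100%).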

[2] = molecular target: Aldehyde dehydrogenase, mitochondrial (Homo sapiens) (UniProt P05091); experiment: qHTS for Inhibitors of the Aldehyde Dehydrogenase Family (ALDH2) Primary screen (AID 2061308); further: nearly all actives have a fitted effect of over 55% in size
[3] = molecular target: Retinaldehyde dehydrogenase 3 (Homo sapiens) (UniProt P47895); experiment: qHTS for Inhibitors of the Aldehyde Dehydrogenase Family (ALDH1A3) Primary screen (AID 2061315)

SMILES	activation [1]	Potency [2]	Potency [3]	activity change, negative = inhibition [2]	activity change, negative = inhibition [3]	Potency [1]
CC1OC(OC2C(OC3C(O[C@H]4CC[C@@]5(C)C(CC[C@]6(C)C5C(=O)C=C5C7CC(C)(C)CC(O)[C@]7(C)CC[C@]56C)C4(C)C)OC(C(=O)O)C(O)C3O)OCC(O)C2O)C(O)C(O)C1O (some centres not stated)	2.29%	inactive	inactive			
CN[C@H](C(=O)N[C@H](C(=O)N(C)[C@H](/C=C(\C)C(=O)O)C(C)C)C(C)(C)C)C(C)(C)c1ccccc1	15.8%	inactive	inactive			
CO[C@@H]1CC(OC2CCC3(C)C(CCC45CCC(C6=CC(=O)OC6)C(C)(CCC43)C5=O)C2)O[C@H](C)[C@@H]1O[C@@H]1O[C@H](CO[C@@H]2O[C@H](CO)[C@@H](O)[C@H](O)[C@H]2O)[C@@H](O)[C@H](O)[C@H]1O (some centres not stated)	1.53%	inactive	inactive			
CC(CC12CCCN1C(=O)C1CCCN1C2=O)OC(N)=O (configuration not stated)	-18.3%	inactive	inactive			
COc1ccc(OC2OC(CO[C@@H]3O[C@@H](C)[C@H](O)[C@@H](O)[C@H]3O)C(O)C(O)C2O)cc1OC (some centres not stated)	8.4%	inactive	inactive			
C=CC(C)(O)CC/C=C(\C)C(=O)O[C@@H]1[C@@H](O)[C@H](OC(C)(C=C)CC/C=C(\C)C(=O)O)O[C@H](CO)[C@H]1OC(=O)/C(C)=C/CCC(C)(O)C=C (some centres not stated)	9.92%	inactive	inactive			
CCC(C)CNCC(=O)N1CCC2SC=CC2C1COc1cccc(C)c1 (configuration not stated)	17.9%	inactive	inactive			
COC(=O)c1ccnc(-c2cc(C(=O)Nc3ccc(C4(N)CC4)cc3)ccn2)c1	1.67%	inactive	inactive			
OC[C@@]1(O)CO[C@H](OC[C@H]2O[C@@H](OCCc3ccccc3)[C@H](O)[C@@H](O)[C@@H]2O)[C@@H]1O	-10.7%	inactive	inactive			
C=C(C(=O)O)C1CC(OC(=O)CC(C)CC)C2(C)CCCC(=C)C2C1 (configuration not stated)	-13%	inactive	inactive			
C=C1CCC(OC(C)=O)C2(C)CC3OC(=O)C(C)=C3CC12 (configuration not stated)	-0.763%	inactive	inactive			
C/C=C(\C)C(=O)OCC1OC(OC2OC(CO)C(O)C(O)C2O)C(O)C(O)C1O (configuration not stated)	-16.8%	inactive	inactive			
C[C@@H]1CC[C@]2(C)C3(C)CC[C@@]2(OC3=O)[C@@]12C[C@H](c1ccoc1)OC2=O	26.7%	inactive	inactive			
C/C=C1/[C@H](O[C@@H]2O[C@H](CO)[C@@H](O)[C@H](O)[C@H]2O)OC=C(C(=O)OC)[C@H]1CC(=O)OCCc1ccc(O)c(O)c1	5.34%	inactive	inactive			
O=C(OC1C[C@H]2CC[C@@H](C1)[N+]21CCCC1)C(O)(c1ccccc1)c1ccccc1 (some centres not stated)	5.18%	inactive	inactive			
Nc1nc(Cl)nc2c1ncn2C1OC(CO)C(O)C1F (configuration not stated)	0%	inactive	inactive			
CO[C@H]1O[C@@H]2O[C@@]3(C)CCC4[C@H](C)CCC([C@H]1C)[C@]42OO3 (some centres not stated)	11.7%	inactive	inactive			
CC1=C(C)C(=O)OC(C(C)C2C(O)CC3C4C5OC5C5(O)CC(OC6OC(CO)C(O)C(O)C6O)CC(O)C5(C)C4CCC32C)C1 (configuration not stated)	-6.87%	inactive	inactive			
CC(O)C/C=C/C=C/C(=O)OC1C=C2COC(=O)C2(O)C2(C)CCCC(C)(C)C12 (configuration not stated)	5.34%	inactive	inactive			
CCCCS(=O)(=O)Nc1ncnc(OCCOc2ncc(Br)cn2)c1-c1ccc(Br)cc1	-20.3%	inactive	inactive			
C=C1C(=O)OC2CC(COC(=O)C(C)C)=C(C(C)CCCOC(C)=O)[C@@H](OC(C)=O)C12 (some centres not stated)	6.87%	inactive	inactive			
CC(=O)O[C@H]1CC[C@H](C)[C@@]2(C)[C@H](OC(C)=O)c3c(C)coc3C(=O)[C@H]12	-3.82%	inactive	inactive			
O=C(OCC1=CC(Cl)C(O)C(OC(=O)c2ccccc2)C1O)c1ccccc1 (configuration not stated)	-22.9%	inactive	inactive			
CC(C)C(NC(=O)c1ccc2ccccc2n1)C(=O)NC(CC(=O)O)C(=O)COc1c(F)cccc1F (configuration not stated)	2.33%	inactive	inactive			
CCNc1nc(Nc2cc(F)c(C(=O)N3CCOCC3)cc2OC)ncc1C(F)(F)F	10.7%	inactive	inactive			

SMILES	activation [1]	Potency [2]	Potency [3]	activity change, negative = inhibition [2]	activity change, negative = inhibition [3]	Potency [1]
CC(=O)OCC(=O)Nc1cc(C#N)cc(NC(=O)COC(C)=O)c1Cl	2.33%	inactive	inactive			
C/C=C(/C)C(=O)OC1CC(C)(C)CC2C3=CCC4C5(C)CCC(OC6OC(C)C(OC7OC(C(=O)O)C(O)C(OC8OC(CO)C(O)C(O)C8OC8OC(CO)C(O)C(O)C8O)C7O)C(O)C6O)C(C)(C)C5CCC4(C)C3(C)C(OC(=O)/C=C/C=C/C=C/CCC)C(OC(C)=O)C12CO (configuration not stated)	14.5%			6.9% [at 11.2 µM]	9.07% [at 11.2 µM]	
O=C(N/N=C/c1ccc(O)c(O)c1)c1cc2ccccc2cc1O	4.33%	inactive	inactive			
CC(=O)O[C@H]1CC(C)(C)CC2[C@]13CO[C@@]21CCC2[C@@]4(C)CC[C@H](O[C@@H]5OC[C@H](O[C@@H]6O[C@H](CO)[C@@H](O)[C@H](O)[C@H]6O[C@@H]6OC[C@@H](O)[C@H](O)[C@H]6O)[C@H](O)[C@H]5O[C@@H]5O[C@H](CO)[C@@H](O)[C@H](O)[C@H]5O)[C@@](C)(CO)C4CC[C@@]2(C)[C@]1(C)C[C@H]3O (some centres not stated)	-17.9%	inactive	inactive			
CC(=O)C1=CCC2C3CCC4CC(O[C@@H]5O[C@H](CO)[C@@H](O[C@@H]6O[C@@H](C)[C@H](O)[C@@H](O)[C@H]6O)[C@H](O)[C@H]5O[C@@H]5O[C@H](CO)[C@@H](O)[C@H](O)[C@H]5O)CCC4(C)C3CCC12C (some centres not stated)	-10.7%	inactive	inactive			
Cn1ccnc1CCOC(c1cc2nccc(C(=O)O)c2[nH]1)c1ccccc1Cl (configuration not stated)	-5%	inactive	inactive			
CC(C)=CCC[C@@](C)(O)[C@H]1CC[C@]2(C)[C@@H]1[C@H](O)CC1[C@@]3(C)CC[C@H](O[C@@H]4O[C@H](CO)[C@@H](O)[C@H](O)[C@H]4O[C@@H]4O[C@H](CO)[C@@H](O)[C@H](O)[C@H]4O)C(C)(C)[C@@H]3CC[C@]12C (some centres not stated)	-17.6%	inactive	inactive			
N#CCc1ccc(O)cc1O[C@@H]1O[C@H](CO)[C@@H](O)[C@H](O)[C@H]1O	-11.6%	inactive	inactive			
CC1(C)C[C@@H]2[C@H](C1)[C@@]1(C)C[C@]13C(O)OC[C@]3(O)[C@H]2O (some centres not stated)	6.25%	inactive	inactive			
COc1cc2ncnc(Nc3cccc(I)c3)c2cc1OC		inactive	inactive			12 µM (active)
CCN1C(C)(C)CC(Oc2ccc(C(=O)Nc3ccc(NC(=O)Nc4cc(C(C)(C)C)on4)cc3)nc2)CC1(C)C		inactive	inactive			21.3 µM (active)
OCC1=CC[C@@H]2C=CO[C@@H](O[C@@H]3O[C@H](CO)[C@@H](O)[C@H](O)[C@H]3O)[C@H]12	-9.92%	inactive	inactive			
CC(=O)N[C@H]1CCN(c2ccc(C3=NOC(CN[S+](=O)([O-])C(C)C)C3)cc2F)C1 (some centres not stated)	11.7%	inactive	inactive			
CC1OC(OC2C(O)C(C(=O)O)OC(OC3CCC4(C)C(CCC5(C)C4C=CC4=C6CC(C)(C)CC(O)C6(C)CCC45C)C3(C)C)C2OC2OCC(O)C(O)C2O)C(O)C(O)C1O (configuration not stated)	-19.1%	inactive	inactive			
C/C(=C/CCC(CO)C1CCC2(C)C3CCC4C(C)(C)C(OC5OC(CO)C(O)C(O)C5O)CC(O)C45CC35CCC12C)COC1OC(CO)C(O)C(O)C1O (configuration not stated)	-10.7%	inactive	inactive			
CC1OC(OC2CCC3(C)C(CCC4(C)C3CC=C3C5CC(C)(C)CCC5(C(=O)OC5OC(CO)C(O)C(O)C5O)CCC34C(=O)O)C2(C)C)C(O)C(O)C1O (configuration not stated)	0.763%	inactive	inactive			
C/C1=C\[C@H]2OC(=O)[C@@H](C)[C@@H]2CC/C(C(=O)O)=C/CC1	-5.34%	inactive	inactive			
C[C@@H]1[C@H]2[C@H](O[C@@H]3O[C@H](CO)[C@@H](O)[C@H](O)[C@H]3O)OC=C(C(=O)O)[C@H]2C[C@@H]1OC(=O)/C=C/c1ccc(O)cc1	18.8%	inactive	inactive			
C[C@]12CC[C@@H]3c4ccc(O[C@@H]5O[C@H](C(=O)O)[C@@H](O)[C@H](O)[C@H]5O)cc4CC[C@H]3[C@@H]1CCC2=O	-7%	inactive	inactive			
C=C1C(=O)O[C@H]2[C@H]1[C@@H](OC(=O)/C(C)=C\C)C[C@]1(C)O[C@@H]1[C@H]1O[C@H]1C(=C)[C@H]2O	-10.7%	inactive	inactive			
Cc1nnsc1C(=O)Nc1ccc(-n2nc(C(F)(F)F)cc2C(F)(F)F)cc1	1.43%	inactive	inactive			
COc1ccc(Sc2ccc(NC(=O)c3ccccc3Cl)cc2C#N)cc1	20.3%	inactive	inactive			
CC(=O)O[C@@H]1CC2C(C)(C)C(=O)C=C[C@]2(C)C2CC[C@]3(C)C(=CC(=O)[C@@H]3c3ccoc3)[C@@]21C (some centres not stated)	1.53%	inactive	inactive			
COc1c(N2CC3CCCNC3C2)c(F)cc2c(=O)c(C(=O)O)cn(C3CC3)c12 (configuration not stated)	3.34%	inactive	inactive			

Source: PubChem BioAssay (NCATS)
